# Measurements as given in PubChem BioAssay (NCI).
# “And” between values parts separate entries of the source, which are not always exact repeats. Equal values may be shown once. About 83,000 compounds went through this panel and 20% of them were active in at least one assay; those are over-represented in the sample as a whole.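 Percent growth is the endpoint: 0 to 100 indicates growth inhibition (40 means 60% inhibition), 0 means no net growth, and negative values indicate cell death.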 The source made the active and inactive calls.
# Tested on: OVCAR-3 ovarian
# Test: NCI-60 one-dose screen, 48 h (100 = growth as untreated, 0 = no growth, -100 = all killed)
# Details: 10 µM
# Protocol: Growth inhibition of the OVCAR-3 human tumor cell line is measured as a screen for anti-cancer activity. Cells are grown in 96 well plates and exposed to the test compound for 48 hours. Compounds are tested at a single concentration, which is 10^-5 M for most compounds. The reported endpoint is percent growth (GI% or GIPRCNT), where numbers from 0 - 100% represent growth inhibition, and numbers from -100% - 0 represent cell death. For example, a value of 40 represents 60% growth inhibition. A value of 0 means no net growth occurred over the course of the experiment. A value of -40 indicates 40% of cells at the beginning of the experiment died by the end of the experiment. A value of -100 means all cells are dead at the end of the experiment.
# NCI-60 Human Tumor Cell Lines Screen was performed using the standard one-dose NCI protocol, which is described in more detail at https://dtp.cancer.gov/discovery_development/nci-60/default.htm.
# Compounds with GIPRCNT values below 10 were considered active. Activity score was based on GIPRCNT using the following formula: […]
# Score is 0 for GIPRCNT values of 100 or above, 50 for GIPRCNT values of 0, and 100 for GIPRCNT values of -100.
row,Structure (SMILES),growth
1,O=C(Nc1cccc(Br)c1)Oc1cccc2cccnc12,119% (inactive)
2,CN(C)C(=O)c1ccc(SC(=S)NCc2ccccc2)cc1,121% (inactive)
3,COc1ccc(-c2cscc2N)cc1,112% (inactive)

# Same assay, conditions: 10 µM unless noted
row,Structure (SMILES),growth
1,c1ccc2c(c1)Nc1cc3ccccc3cc1N2,-3.74% (active)
2,Cc1ccc(N=C=C(c2ccccc2)c2ccccc2)cc1,118% (inactive)
3,Cc1cc2nc(CS)[nH]c2cc1C,82.6% (inactive)
4,O=C(O)C1C2CC3C(OC(=O)C31)C2Br (stereo not given),110% (inactive) and 106% (inactive)
5,O=C1C=CC(=O)N1C1c2ccccc2-c2ccccc21,35.4% (inactive)
6,CC1OC(OC2C(OC3CCC4(C)C(CCC5(C)C4CC=C4C6CC(C)(C)CCC6(CO)C(O)CC45C)C3(C)C)OC(C(=O)O)C(OC3OC(COC4OC(CO)C(O)C(O)C4O)C(O)C(O)C3O)C2O)C(O)C(O)C1O (stereo not given),-50.7% (active)
7,Nc1nc(N)c2nc(CNc3ccc(C(=O)NC(CCC(=O)O)C(=O)O)cc3)cnc2n1 (stereo not given),37.6% (inactive) and 39.8% (inactive)
8,CCC(CC)COC(=O)c1ccc(O)c(O)c1,78.1% (inactive)
9,Cc1cc(N)c2ccccc2[n+]1CCCCCCCCCC[n+]1c(C)cc(N)c2ccccc21,-16.7% (active) and 15% (inactive)
10,O=C1c2ccccc2C(=O)c2sc(Nc3cccc(Cl)c3)nc21,-34.3% (active)
11,O=C(O)c1ccc2c3c(ncnc13)-c1ccccc1C2=O,83.4% (inactive)
12,C1=C(c2ccccc2)C(c2ccc(OCCN3CCCCC3)cc2)Oc2ccccc21 (stereo not given),65.6% (inactive)
13,CCCCCCCCCCCCCCCCCCOP(=O)([O-])OC1CC[N+](C)(C)CC1,65.9% (inactive) and 14% (inactive)
14,Cc1ccc(NS(=O)(=O)c2ccc(C)cc2)cc1,105% (inactive) and 98.9% (inactive)
15,Cc1ccc(C(=Nc2ccccc2)N=P(c2ccccc2)(c2ccccc2)c2ccccc2)cc1,-37.4% (active)
16,CC(=O)ON=C1C=CC(=C(C#N)c2ccccc2)C=C1,-30.6% (active)
17,O=[N+]([O-])c1ccc(N=Nc2ccc(O)cc2O)cc1,54.8% (inactive)

row,Structure (SMILES),growth
1,Cc1ccnc2c1ccc1c(C)ccnc12,24.9% (inactive)
2,Nc1nc(N)c2c(ccc3c2ccn3Cc2cccc([N+](=O)[O-])c2)n1,-93.9% (active)
3,COc1ccc2nc3cc(Cl)ccc3c(NCCNc3c4ccc(Cl)cc4nc4ccc(OC)cc34)c2c1,-92.5% (active)
4,CC1(C)CC([P+](c2ccccc2)(c2ccccc2)c2ccccc2)=NN1,23.7% (inactive)
5,O=C1NC(=O)/C(=C/C=C/c2ccccc2)S1,58.3% (inactive)
6,NC1=CC(=O)c2ccccc2C1=O,82.6% (inactive)
7,COc1ccc(N=N/N=c2\sc3cc(OC)ccc3n2C)cc1,97.8% (inactive)
8,Nc1ncnc2c1ncn2C1OC(CO)C(O)C1O (stereo not given),116% (inactive) and 89.8% (inactive) and 108% (inactive)
9,O=C(/C=C\c1cc(Br)ccc1O)/C=C/c1cc(Br)ccc1O,-81.5% (active)
10,O=C1OCc2cccc3cccc1c23,110% (inactive)
11,Cc1ccc2c(ccc3c[n+]4c5ccccc5ccc4n32)c1,-43.2% (active)
12,O=C1c2cccnc2-c2nccc3c2c1nc1cc(Br)ccc13,-83.1% (active) and -95.4% (active)
13,Oc1c(Br)c(Br)c(O)c(Br)c1Br,5.11% (active)
14,Oc1c(Cl)cc(Cl)c2cccnc12,68% (inactive) and 15.3% (inactive)
15,Oc1ccc(/C=N/NC(=S)Nc2ccccc2)nc1,20% (inactive)
16,CCC(=O)Sc1ccccc1C(=O)Nc1ccc(Cl)cc1,39.9% (inactive)
17,O=[N+]([O-])c1ccc2c(N=Nc3ccc4ccccc4c3O)c(O)cc(S(=O)(=O)O)c2c1,41.4% (inactive)

# Same assay, conditions: 100 µM
row,Structure (SMILES),growth
1,O=C(Nc1cccc(Br)c1)Oc1cccc2cccnc12,-74.7% (active)
2,CN(C)C(=O)c1ccc(SC(=S)NCc2ccccc2)cc1,46.9% (inactive)
3,COc1ccc(-c2cscc2N)cc1,40.9% (inactive)
